Hits are enriched below; roughly 9.4% of the tested compounds scored in any of these assays.
ELG1 repair inh: inhibitors of ELG1-dependent DNA repair in HEK293T cells | 2.3% of 330,000 active | Potency, µM (highest dose often 46.1 µM), for the others: at the highest dose activity change, negative = inhibition, actives largely listed as inhibitors | HEK293T ELG1-luciferase reporter, luminescence, 16 h; DNA damage induced by 5-fluorouridine; note: % is set by controls: 0 for no effect and ±100 for the full control effect; nearly all actives have a fitted effect of over 55% in size
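Overnight (16 hr) co-exposure of 2,000 cells/well to 5-fluorouridine and compound at 37 °C preceded detection. Luciferase was quantified via ONE-Glo luminescence; loss of signal denotes inhibition.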
NPC1 promoter act: activators of NPC1 promoter; Huh7 NPC1 promoter luciferase reporter, 24 h; Potency, µM (highest dose often 9.22 µM), for the others: top-dose activation, most hits filed as activators; 2.4% of 320,000 active; AID 485313; note: % of control where 0% means no effect; nearly all actives have a fitted effect of over 60% in size
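Cells: Huh7 expressing luciferase under the NPC1 promoter, 1500/well. Seeded 2 h, compound added, incubated 24 h at 37 °C. Luciferase reagent, 10 min ambient, then luminescence.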
Rab9 promoter act: Rab9 promoter activation. Potency, µM (doses to about 9.22 µM), for inactives: at the top dose activation, negative = inhibition, most hits filed as activators. Huh7 Rab9 promoter-luciferase reporter, luminescence, 24 h. AID 485297. 2.8% of 320,000 active; note: % of control where 0% means no effect; nearly all actives have a fitted effect of over 60% in size
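Cell-based reporter: Huh7 stable for Rab9 promoter-driven luciferase, plated in reduced-serum medium with 10% FBS at 1500 cells/well, compound-treated 24 h at 37 °C, luminescence read after 10 min reagent.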
FLuc modulator: counter-screen for miR-21 project: firefly luciferase inhibitors or activators | P08659 | purified FLuc, Km substrates, luminescence inhibition | 6.9% of 360,000 active | Potency, µM (series often up to 57.5 µM), without a hit: at the highest dose activity change, negative = inhibition, actives largely listed as inhibitors | AID 588342;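 note: plate controls were vehicle for no effect and reference inhibitor for full effect; nearly all actives have a fitted effect of over 55% in size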
Target sequence (P08659 whole entry, looked up): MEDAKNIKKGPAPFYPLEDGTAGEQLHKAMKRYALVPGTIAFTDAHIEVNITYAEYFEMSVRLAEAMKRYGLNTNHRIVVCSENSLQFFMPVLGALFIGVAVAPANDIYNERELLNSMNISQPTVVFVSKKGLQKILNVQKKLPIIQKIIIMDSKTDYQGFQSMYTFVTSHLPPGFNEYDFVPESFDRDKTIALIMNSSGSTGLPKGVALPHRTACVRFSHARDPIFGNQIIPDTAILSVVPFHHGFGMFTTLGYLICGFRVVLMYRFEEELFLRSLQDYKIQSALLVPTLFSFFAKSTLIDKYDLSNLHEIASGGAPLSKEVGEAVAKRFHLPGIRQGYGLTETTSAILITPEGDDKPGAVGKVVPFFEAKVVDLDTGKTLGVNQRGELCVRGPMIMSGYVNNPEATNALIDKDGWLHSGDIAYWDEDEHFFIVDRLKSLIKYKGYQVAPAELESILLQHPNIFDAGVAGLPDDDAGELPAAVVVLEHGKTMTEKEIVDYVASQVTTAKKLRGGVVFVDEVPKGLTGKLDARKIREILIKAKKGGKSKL
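Biochemical qHTS of compounds, final roughly 60 µM downward over six points, against 10 nM purified firefly luciferase using Km concentrations of substrates (10 uM D-luciferin, 10 uM ATP) in Tris acetate pH 7.5 buffer; luminescence output.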
ELG1 genotox: genotoxicity induction in ELG1-luciferase HEK293T cells. 1.3% of 330,000 active. Potency, µM (titrated, usually from 46 µM), for inactives: at the highest dose activity change, positive = activation, most hits filed as activators. HEK293T ELG1-luciferase reporter, luminescence, 16 h; note: % of control where 0% means no effect; nearly all actives have a fitted effect of over 60% in size
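Genotoxicity was scored as increased ELG1-luciferase reporter signal, measured by ONE-Glo luminescence (30 min, room temperature). Compound or vehicle exposure of the HEK293T reporter cells lasted 16 hr at 37°C.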
SMN2 splice up: enhancers of SMN2 splice variant expression; AID 1458; 2.8% of 210,000 active; Potency, µM (doses to about 46.1 µM), inactives show at the highest dose activity change, positive = activation, actives largely listed as activators; HEK293 SMN2-luciferase splicing reporter, luminescence, 30-36 h; note: % of control where 0% means no effect; nearly all actives have a fitted effect of over 55% in size
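HEK293 cells carry an SMN2 […]–luciferase reporter in which exon 7 inclusion puts luciferase in frame. Cells were plated 10-12 h before compound addition, then incubated 30-36 h at 37C. ONE-Glo luminescence was read; sodium butyrate at 4.5 mM final served as control.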
Active calls of the source: *; ? = inconclusive; nt = no result shown; [ ] = remark or other dose. Calls come from the whole dose curve; as a rule, active = well fitted curve in the direction sought with a large enough effect; inconclusive = small, poorly fitted or top-dose-only effect, or another doubt; inactive = no such curve, though single readings can be large; an effect the other way counts as inactive or inconclusive. Potency is the fitted concentration of half-maximal effect.

SMILES	ELG1 repair inh	NPC1 promoter act	Rab9 promoter act	FLuc modulator	ELG1 genotox	SMN2 splice up
COc1cccc(C2C(C(=O)c3cccs3)=C(O)C(=O)N2CCN2CCOCC2)c1 (centres undefined)	8.8%	-3.7%	1.9%	-0.3%	0.4%	nt
CC(Cc1cnccn1)NC(=O)c1cc(COc2ccc(F)cc2F)on1 (centres undefined)	10.3%	-0.5%	-8.0%	-10.7%	0.1%	nt
CCN(CC)S(=O)(=O)c1cccc(-c2nnc(SCC(N)=O)n2C)c1	5.7%	-2.3%	-2.8%	-0.7%	17.1%	-44.2%
Cc1ccc(NC(=O)Nc2cnccn2)cc1	?	?	?	16.9µM*	?	nt
Cc1ccc(NC(=O)CNc2ccc(Cl)c(Cl)c2)cc1S(=O)(=O)N(C)C	-19.4%	-8.3%	-19.0%	1.3%	1.2%	-87.0%
Cc1ccc(NC(=S)c2nc3ccccc3s2)cc1	?	1.26µM*	2.82µM*	0.953µM*	9.8%	?
O=C(NCc1ccccc1)C(c1ccco1)N(C(=O)c1ccccn1)c1ccccc1 (centres undefined)	-2.6%	-4.3%	-1.2%	1.7%	-10.6%	nt
COC(=O)c1ccc(N2C(=O)CC(N3CCOCC3)C2=O)cc1 (centres undefined)	2.6%	-0.9%	-3.1%	3.1%	-0.1%	4.3%
CCC(Sc1ncnc2c1nnn2-c1ccc(F)cc1)C(=O)OC (centres undefined)	?	?	?	5.36µM*	?	6.5%
CN(C)c1ccc(CNC(=O)c2ccccc2NC(=O)c2nsc3ccccc23)cc1	nt	nt	nt	-17.7%	nt	nt
Nc1ccc(-c2nc3c(Cl)c(N)ccc3[nH]2)cc1	?	?	?	12µM*	16.6%	?
O=C(Nc1cccc2nsnc12)c1ccc2c(c1)OCO2	?	?	?	16.9µM*	8.8%	8.7%
COC(=O)c1ccc(CSc2ncnc3ccccc23)o1	-12.9%	0.3%	1.1%	-17.3%	-8.0%	14.2%
Cc1ccc(COC(=O)c2nn(C)c(=O)c3ccccc23)cc1	?	-3.5%	-4.1%	7.3%	2.0%	-49.7%
Clc1ccccc1-c1nn2c(-c3ccncc3)nnc2s1	10.3µM*	0.9%	0.3%	4.0%	-46.2%	-5.6%
O=C(NCCC1CCCCN1S(=O)(=O)c1ccc(F)cc1)C(=O)Nc1ccccc1 (centres undefined)	-0.9%	1.1%	0.1%	1.7%	-3.2%	nt
O=C(CN1C(=O)C2C3C=CC(C3)C2C1=O)Nc1ccc2c(c1)OCCO2 (centres undefined)	?	?	3.55µM*	16.9µM*	?	21.3%
CNc1ccccc(C(=O)/C=C/c2ccccc2OC)c1=O	23.1µM*	1.4%	2.3%	21.3µM*	-4.8%	-24.0%
C#CCn1cc(/C=N/NC(=O)c2cc3ccccc3o2)c2ccccc21	-15.1%	9.1%	-2.0%	12µM*	-0.5%	6.6%
Cc1ccc(/C=N/Nc2cccc(C(=O)O)c2)s1	?	0.0891µM*	0.0891µM*	0.953µM*	?	0.251µM*
C[N+](C)(C)CCC(=O)c1cccc2ccccc12	nt	nt	nt	nt	nt	-16.1%
N#CCc1c(C#N)c(N)nc(N2CCN(Cc3ccc4c(c3)OCO4)CC2)c1C#N	18.4µM*	4.1%	-3.2%	-0.1%	-4.7%	-17.5%
CCC(=O)Nc1ccc2c(c1)C(=O)N(C)C2=O	15.4%	-2.6%	17.6%	1.5%	-7.0%	2.4%
S=C1SCN(C2CCCCCCCCCCC2)CN1C1CCCCCCCCCCC1	nt	nt	nt	nt	nt	-9.3%[9.22 µM]
COc1ccc2ccccc2c1/C=N/NC(=O)c1cccc([N+](=O)[O-])c1	-4.6%	1.7%	-5.7%	-1.1%	-0.4%	nt
SMILES	ELG1 repair inh	NPC1 promoter act	Rab9 promoter act	FLuc modulator	ELG1 genotox	SMN2 splice up
CC(C)Cc1csc(NC(=O)C(C)C)c1C(=O)O	0.0%	-1.4%	0.4%	4.2%	-6.2%	nt
CCOC(=O)c1sc(Nc2nc3cc4c(cc3s2)OCO4)cc1C	?	?	?	2.69µM*	1.7%	?
CCOC(=O)c1c(C)nc(C)c(C(=O)OCC)c1-c1ccccc1	?	3.98µM*	2.24µM*	6.01µM*	19.0%	15.8µM*
CC(C)c1ccc(/C=C/C(=O)CCC(=O)O)cc1	?	0.282µM*	0.794µM*	0.239µM*	?	1.41µM*
CCOc1ccc(/C=C/c2nc(C#N)c(Nc3ccc(OC)cc3)o2)cc1	nt	nt	nt	1.4%	nt	8.4%
COc1ccccc1/C=C/C(=O)N1CCN(S(=O)(=O)c2cccs2)CC1	20.6µM*	nt	nt	nt	-3.2%	nt
CCOC(=O)CSc1nnc(NC(=O)c2ccco2)s1	19.7%	2.0%	-0.8%	-13.3%	0.2%	nt
Nc1nccc(Nc2ccc(S(N)(=O)=O)cc2)n1	nt	nt	nt	nt	nt	-4.3%[9.22 µM]
COc1ccc(C(=O)Nc2nnc(SCC(=O)Nc3ccc(NC(C)=O)cc3)s2)c(OC)c1	?	0.355µM*	0.631µM*	0.0849µM*	?	nt
Nc1nc(N)nc(CC(=O)O)n1	nt	nt	nt	nt	nt	6.1%[9.22 µM]
O=C1Nc2ccccc2S/C1=C/Nc1cccc(Cl)c1	?	?	4.47µM*	8.49µM*	?	-3.0%
Cc1nc(SCc2ccccc2F)c2cnn(-c3ccccc3)c2n1	28.7%	7.4%	?	?	8.7%	35.5µM*
Cc1ccc(C(=O)Cn2ncsc2=N)cc1	?	17.8%	18.7%	-16.3%	?	5.1%
COc1cc(/C=N/Nc2ncc(C(F)(F)F)cc2Cl)cc(OC)c1O	13µM*	-0.5%	0.1%	-16.8%	-0.6%	3.7%
CCc1cc(=O)n2c([nH]c3ccccc32)c1C#N	16.3%	-1.0%	-5.9%	19µM*	15.1%	-62.0%
O=C(CCc1cn(Cc2ccccc2F)c2ccccc12)NCc1ccc(Cl)cc1	nt	nt	nt	-4.6%	nt	nt
CCCc1cc(C(=O)N2CCCC(C(=O)c3cc(C)c(OC)c(C)c3)C2)n(C)n1 (centres undefined)	8.2µM*	8.7%	-12.5%	0.1%	-2.8%	nt
Cc1c(NC(=O)c2ccc3c(c2)C(=O)N(Cc2ccco2)C3=O)cccc1C(=O)O	19.2%	0.1%	-9.1%	15.1µM*	0.6%	-7.8%
O=C(CSc1nnc(NC(=O)c2ccccc2F)s1)NCc1ccco1	?	3.55µM*	3.98µM*	8.49µM*	16.4µM*	nt
Cc1nc2ccc(NC(=O)c3cc([N+](=O)[O-])cc([N+](=O)[O-])c3Cl)cc2s1	?	-26.2%	-35.6%	12µM*	?	2.1%
CCOC(=O)Cc1csc(NC(=O)Nc2ccc(C)cc2)n1	-1.6%	17.5%	20.8%	3.01µM*	0.3%	nt
OC(Cn1cncn1)(c1ccccc1)c1ccccc1	7.1%	-0.5%	-2.5%	-1.3%	-1.6%	nt
